About 83,000 compounds went through this panel and 20% of them were active in at least one assay; those are over-represented in the sample as a whole.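 The endpoint reported here, percent growth, reads 100 for growth as untreated, 0 for no net growth and -100 for all cells dead.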 A number with no mark means an inactive call. Activity calls are given as the source filed them. The calls were made as follows: active = growth percent below 10; inactive = the rest.

Common to all, as to experiment: NCI-60 one-dose screen, 48 h (100 = growth as untreated, 0 = no growth, -100 = all killed)
The subject of one assay is HCT-15 colon. Particulars: 10 µM unless noted.
The test system of the next assay is HT29 colon. The settings on record: 10 µM unless noted.
Another assay has as its system SNB-19 CNS. Particulars: 10 µM unless noted.
Another assay deals with U251 CNS. Particulars: 10 µM unless noted.
The subject of a further assay is PC-3 prostate. Particulars: 10 µM unless noted.
A further assay relates to SK-MEL-5 melanoma. The settings on record: 10 µM unless noted.
Another assay relates to UACC-62 melanoma. Particulars: 10 µM unless noted.
A further assay relates to LOX IMVI melanoma. Particulars: 10 µM.
For the next assay, the system named is SK-MEL-28 melanoma. The settings on record: 10 µM unless noted.
For the next assay, the system named is SK-MEL-2 melanoma. Particulars: 10 µM unless noted.
The next assay concerns EKVX NSCLC. The settings on record: 10 µM unless noted.
The subject of a further assay is UO-31 renal. The settings on record: 10 µM unless noted.
The test system of another assay is TK-10 renal. Particulars: 10 µM unless noted.
The test system of another assay is ACHN renal. Particulars: 10 µM unless noted.
A further assay has as its system CAKI-1 renal. The settings on record: 10 µM unless noted.
Another assay deals with A498 renal. The settings on record: 10 µM unless noted.
The subject of a further assay is CCRF-CEM leukemia. The settings on record: 10 µM unless noted.
The subject of another assay is MOLT-4 leukemia. Particulars: 10 µM unless noted.
The next assay concerns SN12C renal. Particulars: 10 µM unless noted.
A further assay deals with SNB-75 CNS. Particulars: 10 µM unless noted.

For the molecule `COc1ccc2c(ccc[n+]2C)c1`, the growth in the assay with HCT-15 colon was 93.5%; in the assay with HT29 colon it was 93%; in the assay with SNB-19 CNS, 101%; in the assay with U251 CNS, 96.7%; in the assay with PC-3 prostate, 119%; with SK-MEL-5 melanoma it was 103%. Moreover, the growth in the assay on UACC-62 melanoma is 95.5%; with LOX IMVI melanoma, 105%; in the assay with SK-MEL-28 melanoma, 111%; with SK-MEL-2 melanoma, 103%; with EKVX NSCLC, 84.7%; with UO-31 renal, 86.5%. The growth in the assay with TK-10 renal is 102%; with ACHN renal, 98.5%; with CAKI-1 renal, 96.4%; in the assay with A498 renal, 107%; with CCRF-CEM leukemia it was 98.3%; with MOLT-4 leukemia it was 111%.
Take `O=S(=O)(c1ccc(NC(=S)NCc2cccnc2)cc1)N1CCCCC1`: the growth is 57.2% in the assay with HCT-15 colon; 55.2% in the assay with HT29 colon; 60.6% with SNB-19 CNS; 25.3% in the assay on PC-3 prostate; 74.2% in the assay on SK-MEL-5 melanoma; 93.7% with UACC-62 melanoma. In addition, the growth with LOX IMVI melanoma is 56.5%; with SK-MEL-28 melanoma it was 92.6%; with SK-MEL-2 melanoma, 41.6%; in the assay with SN12C renal, 36.1%; in the assay on UO-31 renal, 70.7%; in the assay with TK-10 renal it was 112%. Further, the growth with ACHN renal is 86.9%; in the assay on CAKI-1 renal, 29.1%; in the assay with A498 renal it was 97.3%; in the assay with CCRF-CEM leukemia it was 29%; with MOLT-4 leukemia, 47.3%.
Regarding `COC(=O)C1=C(C)C(=O)CC1`, the growth in the assay with HCT-15 colon was 121%; in the assay with SNB-75 CNS, 94.4%; with SNB-19 CNS, 104%; in the assay with U251 CNS it was 115%; in the assay on PC-3 prostate it was 96.2%; in the assay with SK-MEL-5 melanoma it was 110%. Besides, the growth in the assay with UACC-62 melanoma is 100%; in the assay with LOX IMVI melanoma it was 118%; in the assay on SK-MEL-28 melanoma, 110%; in the assay on SK-MEL-2 melanoma, 115%; with EKVX NSCLC, 131%; in the assay on SN12C renal, 98.3%. Further, the growth in the assay with UO-31 renal was 89%; in the assay on TK-10 renal, 108%; in the assay with ACHN renal it was 99.7%; in the assay on CAKI-1 renal it was 116%; in the assay with A498 renal, 109%; in the assay with CCRF-CEM leukemia it was 99.6%. Further, the growth in the assay on MOLT-4 leukemia is 101%.
Consider `NC(CSSCC(N)C(=O)O)C(=O)O` (centres undefined), for which the growth with HCT-15 colon was 34.5%; in the assay on HT29 colon, 5.05% (active); in the assay on SNB-19 CNS, -6.03% (active); in the assay with U251 CNS it was 27%; in the assay with PC-3 prostate, 27.3%; in the assay on UACC-62 melanoma, -19.3% (active). Besides, the growth in the assay on LOX IMVI melanoma was 18.2%; with SK-MEL-28 melanoma, 18.5%; in the assay with SK-MEL-2 melanoma, -8.58% (active); with EKVX NSCLC it was 21.9%; in the assay with SN12C renal it was -11.2% (active); in the assay on UO-31 renal, 13.9%. The growth in the assay on TK-10 renal is 20.4%; with ACHN renal, -37.8% (active); in the assay on CAKI-1 renal, 11.4%; in the assay on A498 renal, -7.36% (active); with CCRF-CEM leukemia, -10.1% (active); in the assay on MOLT-4 leukemia, -9.51% (active).
Turning to `NCC(O)C(O)C(O)C(O)CO` (centres undefined), the growth in the assay on HCT-15 colon is 106%; in the assay with HT29 colon, 95.9%; in the assay on SNB-19 CNS, 104%; with U251 CNS, 90.5%; in the assay with PC-3 prostate, 81.4%; with SK-MEL-5 melanoma, 101%. In addition, the growth in the assay on LOX IMVI melanoma is 97.8%; with SK-MEL-28 melanoma it was 108%; in the assay on SK-MEL-2 melanoma it was 96.4%; in the assay on EKVX NSCLC, 102%; in the assay with SN12C renal, 96.2%; with UO-31 renal it was 93.2%. Moreover, the growth with TK-10 renal was 88.5%; in the assay with CAKI-1 renal, 88.6%; in the assay on A498 renal, 98.6%; in the assay with CCRF-CEM leukemia, 89.8%; in the assay with MOLT-4 leukemia, 101%.
Take `CN1CCN(C(=S)S)CC1`: the growth in the assay on HCT-15 colon is 100%; with HT29 colon, 75.5%; in the assay with SNB-19 CNS, 103%; in the assay with U251 CNS it was 102%; in the assay on SK-MEL-5 melanoma, 111%; in the assay with UACC-62 melanoma it was 101%. For the same molecule, the growth with LOX IMVI melanoma was 87.9%; with SK-MEL-28 melanoma, 115%; in the assay on SK-MEL-2 melanoma it was 114%; in the assay with EKVX NSCLC, 106%; in the assay with SN12C renal it was 108%; in the assay with UO-31 renal, 98.4%. The growth was 111% in the assay with TK-10 renal; 105% with ACHN renal; 99.5% in the assay on CAKI-1 renal; 118% with A498 renal; 105% with MOLT-4 leukemia.
As to `NC(CO)(CO)c1ccccc1`, the growth is 97.2% in the assay with HCT-15 colon; 100% in the assay with HT29 colon; 107% in the assay with SNB-19 CNS; 97.3% in the assay on U251 CNS; 100% with PC-3 prostate; 97.9% with SK-MEL-5 melanoma. The growth with UACC-62 melanoma is 101%; in the assay with LOX IMVI melanoma, 101%; with SK-MEL-28 melanoma, 106%; in the assay on SK-MEL-2 melanoma, 107%; with EKVX NSCLC it was 113%; in the assay on SN12C renal, 108%. In addition, the growth in the assay on UO-31 renal was 88.6%; with TK-10 renal it was 96.9%; in the assay with ACHN renal, 112%; in the assay with CAKI-1 renal it was 96.1%; with A498 renal, 101%; with CCRF-CEM leukemia, 90%. In addition, in the assay with MOLT-4 leukemia, the growth was 108%.
As to `CC(=O)Nc1ncc(S(=O)(=O)c2ccc([N+](=O)[O-])cc2)s1`, the growth is 105% in the assay with HCT-15 colon; 108% in the assay with HT29 colon; 114% in the assay with SNB-19 CNS; 108% in the assay on U251 CNS; 101% in the assay with PC-3 prostate; 113% with SK-MEL-5 melanoma. Further, the growth is 102% in the assay on UACC-62 melanoma; 106% in the assay with LOX IMVI melanoma; 111% in the assay with SK-MEL-28 melanoma; 119% in the assay with SK-MEL-2 melanoma; 114% with EKVX NSCLC; 104% in the assay on SN12C renal. Besides, the growth was 79.4% in the assay with UO-31 renal, 115% with ACHN renal, 101% with CCRF-CEM leukemia and 102% in the assay on MOLT-4 leukemia.
Turning to `CCC1CCC(C)NC1` (centres undefined), the growth in the assay on HCT-15 colon was 91.5%; in the assay with HT29 colon it was 104%; in the assay with SNB-19 CNS it was 100%; with U251 CNS, 95.7%; with PC-3 prostate, 94.2%; in the assay with SK-MEL-5 melanoma, 98.9%. For the same molecule, the growth in the assay on UACC-62 melanoma was 99.3%; in the assay with LOX IMVI melanoma, 95.9%; in the assay with SK-MEL-28 melanoma, 102%; with SK-MEL-2 melanoma, 115%; with EKVX NSCLC, 92.5%; in the assay with SN12C renal, 106%. The growth in the assay on UO-31 renal is 93.5%; in the assay on TK-10 renal it was 97.3%; with ACHN renal, 102%; with CAKI-1 renal, 102%; with A498 renal it was 65.6%; in the assay with MOLT-4 leukemia it was 105%.

The values are drawn from PubChem BioAssay (NCI).
